Measured values as given in paper PMC5540273 (PLoS ONE, 2017).
“And” between values parts separate entries of the source, which are not always exact repeats. Equal values may be shown once. Read-outs that look alike come from different tables or passages of the source.

How the values were obtained:
GRK4 = conditions: concentration: 1 μM, replicates: in singlicate, n = 1
GRK7 = conditions: concentration: 1 μM, replicates: in singlicate, n = 1
GSK3A = conditions: concentration: 1 μM, replicates: in singlicate; n = 1
GSK3B = conditions: concentration: 1 μM, replicates: in singlicate, n = 1
HASPIN = test system: T1, HASPIN; conditions: concentration: 1 μM, replicates: in singlicate, n = 1
T1 construct: gene GSG2

HCK = conditions: concentration: 1 μM, replicates: in singlicate; n = 1
HIPK1 = conditions: concentration: 1 μM, replicates: in singlicate, n = 1
HIPK2 = conditions: concentration: 1 μM, replicates: in singlicate, n = 1
HIPK3 = conditions: concentration: 1 μM, replicates: in singlicate, n = 1
HIPK4 = conditions: concentration: 1 μM, replicates: in singlicate, n = 1
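Note: KINOMEscan kinase panel screen.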

Row | SMILES | %Inh (GRK4) [%] | %Inh (GRK7) [%] | %Inh (GSK3A) [%] | %Inh (GSK3B) [%] | %Inh (HASPIN) [%] | %Inh (HCK) [%] | %Inh (HIPK1) [%] | %Inh (HIPK2) [%] | %Inh (HIPK3) [%] | %Inh (HIPK4) [%] | %Inh (GRK4; 1 µM) | %Inh (GRK7; 1 µM) | %Inh (GSK3B; 1 µM) | %Inh (HASPIN; 1 µM) | %Inh (HIPK1; 1 µM) | %Inh (HIPK2; 1 µM) | %Inh (HIPK3; 1 µM) | %Inh (HIPK4; 1 µM)
1 | O=C(Nc1cccc(-c2nn3ncccc3c2-c2ccnc(Nc3cccc(C(F)(F)F)c3)n2)c1)c1c(F)cccc1F [GSK299495] | 2 | 0 | 0 | 18 | 2 | 98.1 | 0 | 0 | 1 | 0 |  |  |  |  |  |  |  | 
2 | COc1cc2c(cc1OC[C@@H](O)CO)ncc1c3ccc(C#N)cc3[nH]c21 | 73 | 5 | 0 | 0 | 91.2 | 4 | 94.4 | 98 | 94.2 | 47 |  |  |  |  |  |  |  | 
3 | NS(=O)(=O)CCc1cccc(Nc2nccc(-c3c(-c4cccc(NC(=O)c5c(F)cccc5F)c4)nn4ccccc34)n2)c1 [GSK336735] | 43 | 12 | 20 | 6 | 0 | 98.9 | 0 | 0 | 8 | 25 |  |  |  |  |  |  |  | 
4 | CCn1cnc2c(N)ncnc21 [GW345098] | 0 | 0 | 6 | 9 | 25 | 30 | 33 | 5 | 30 | 0 |  |  |  |  |  |  |  | 
5 | COc1cc(Nc2nccc(N3CCC(NC(=O)c4cccc(NC(C)=O)c4)C3)n2)cc(OC)c1OC (stereo not drawn) [GSK1379754] | 18 | 0 | 0 | 0 | 30 | 0 | 3 | 0 | 0 | 0 |  |  |  |  |  |  |  | 
6 | CC(C)(C)n1cnc2c(N)ncnc21 [SKF-97359] | 5 | 0 | 0 | 0 | 65 | 0 | 13 | 16 | 0 | 0 |  |  |  |  |  |  |  | 
7 | NS(=O)(=O)c1cccc(-c2ccc3ncc(N4CCOCC4)nc3c2)c1 [GSK1535721] | 0 | 0 | 19 | 0 | 36 | 0 | 10 | 0 | 1 | 0 |  |  |  |  |  |  |  | 
8 | Nc1nc(-c2ccc3c(N)n[nH]c3c2)cc(N2CCCC2)n1 [GSK2227430] | 0 | 0 | 0 | 0 | 0 | 0 | 5 | 0 | 0 | 0 |  |  |  |  |  |  |  | 
9 | N#Cc1ccc(-c2cc(-c3c[nH]nc3-c3ccccn3)ccn2)cc1 [GW693028] | 3 | 0 | 12 | 4 | 0 | 0 | 0 | 0 | 0 | 0 |  |  |  |  |  |  |  | 
10 | O=c1cc(N2CCOCC2)nc2n(Cc3cccc4ccccc34)ccn12 [GSK2333389] | 0 | 0 | 9 | 10 | 0 | 0 | 0 | 0 | 21 | 5 |  |  |  |  |  |  |  | 
11 | Cc1nnc(-c2ccc(C)c(-c3ccc(C(=O)Nc4ccc(NS(C)(=O)=O)cc4)cc3)c2)o1 [GW702865] | 0 | 0 | 5 | 0 | 46 | 0 | 0 | 0 | 12 | 0 |  |  |  |  |  |  |  | 
12 | C[C@@H](Oc1cc(-n2cnc3ccc(NC(=O)NC(C)(C)C)cc32)sc1C(N)=O)c1ccccc1Cl [GSK346294] | 0 | 0 | 18 | 21 | 1 | 0 | 9 | 0 | 26 | 0 |  |  |  |  |  |  |  | 
13 | CCc1nc(-c2cccc(C)c2)c(-c2ccnc(NCc3ccccc3)c2)s1 | 9 | 0 | 12 | 0 | 41 | 5 | 21 | 0 | 0 | 7 |  |  |  |  |  |  |  | 
14 | Nc1nccc(-c2c(-c3ccc(F)cc3)ncn2C2CCN(CC(F)(F)F)CC2)n1 [SB-236560] | 10 | 2 | 0 | 0 | 36 | 0 | 27 | 57 | 0 | 0 |  |  |  |  |  |  |  | 
15 | NCCNS(=O)(=O)c1ccc(-c2ccnc3[nH]ccc23)cc1 [GSK977617] |  |  | 0 |  |  | 0 |  |  |  |  | 69% and 37% | 92.1% and 90.1% | 0% and 10% | 95.3% and 86% | 95.6% and 94.2% | 96% and 89% | 97.4% and 95.9% | 77% and 64%
16 | NS(=O)(=O)c1cccc(-c2ccc3nccc(-c4cccc(S(N)(=O)=O)c4)c3c2)c1 [GW867253] | 26 | 0 | 0 | 52 | 64 | 20 | 37 | 29 | 27 | 0 |  |  |  |  |  |  |  | 
17 | CC(C)Oc1ccc2c(-c3ccnc(Nc4ccc(N5CCN(C)CC5)cc4)n3)cnn2n1 [GW696155] | 84 | 0 | 0 | 6 | 70 | 0 | 97.2 | 98.7 | 98.5 | 83 |  |  |  |  |  |  |  | 

Row | SMILES | %Inh (GRK4) [%] | %Inh (GRK7) [%] | %Inh (GSK3A) [%] | %Inh (GSK3B) [%] | %Inh (HASPIN) [%] | %Inh (HCK) [%] | %Inh (HIPK1) [%] | %Inh (HIPK2) [%] | %Inh (HIPK3) [%] | %Inh (HIPK4) [%] | %Inh (GRK4; 1 µM) | %Inh (GRK7; 1 µM) | %Inh (GSK3B; 1 µM) | %Inh (HASPIN; 1 µM) | %Inh (HIPK1; 1 µM) | %Inh (HIPK2; 1 µM) | %Inh (HIPK3; 1 µM) | %Inh (HIPK4; 1 µM)
18 | COc1cc2c(cc1OCCN1CCN(C)CC1)ncc1c3ccc(C#N)cc3[nH]c21 | 0 | 0 | 0 | 0 | 76 | 0 | 97.6 | 100 | 96 | 55 |  |  |  |  |  |  |  | 
19 | O=C(NOCC1CC1)c1ccc(F)c(F)c1Nc1ccc(I)cc1Cl | 0 | 0 | 0 | 0 | 30 | 0 | 0 | 0 | 0 | 0 |  |  |  |  |  |  |  | 
20 | Cc1cn2c(=O)cc(N3CCOCC3)nc2n1Cc1cccc(Cl)c1Cl [GSK2334006] | 0 | 0 | 11 | 13 | 11 | 16 | 0 | 0 | 18 | 6 |  |  |  |  |  |  |  | 
21 | O=C(c1ccc(-c2cc(-c3c[nH]nc3-c3ccccn3)ccn2)cc1)N1CCOCC1 [GW812171] | 14 | 0 | 8 | 7 | 0 | 36 | 36 | 0 | 6 | 7 |  |  |  |  |  |  |  | 
22 | CN1c2ccc(CNc3ccc(F)cc3)cc2-c2c(cnn2C)S1(=O)=O | 0 | 0 | 22 | 0 | 33 | 4 | 35 | 0 | 0 | 0 |  |  |  |  |  |  |  | 
23 | Fc1ccc(-c2ncn(CCCN3CCOCC3)c2-c2ccccn2)cc1 [SB-211742] | 0 | 0 | 0 | 0 | 0 | 6 | 38 | 0 | 0 | 26 |  |  |  |  |  |  |  | 
24 | COCCNC(=O)c1ccc(-c2cc(C(=O)NC3CC3)cc(F)c2C)cc1 [GW868318] | 7 | 28 | 0 | 42 | 0 | 24 | 23 | 15 | 35 | 17 |  |  |  |  |  |  |  | 
25 | Cc1nnc(-c2ccc3ncc(-c4ccc(S(C)=O)cc4)n3c2)o1 (stereo not drawn) | 0 | 16 | 1 | 1 | 30 | 0 | 21 | 40 | 16 | 5 |  |  |  |  |  |  |  | 
26 | O=C(NCCNc1ccnc(Nc2ccc(F)cc2)n1)c1cc2ccccc2s1 [GSK1379874] | 0 | 0 | 0 | 6 | 19 | 0 | 0 | 0 | 0 | 0 |  |  |  |  |  |  |  | 
27 | CC(=O)Nc1ccc(COc2ccc(Nc3ccnc4cc(-c5ccccn5)ccc34)cc2)cc1.Cl [GW440148] | 0 | 0 | 34 | 12 | 13 | 52 | 0 | 0 | 12 | 7 |  |  |  |  |  |  |  | 
28 | Cc1cccc(-c2nc(Nc3ccc4ncsc4c3)c3ccccc3n2)n1 [GW867588] | 0 | 7 | 3 | 5 | 16 | 24 | 0 | 11 | 0 | 6 |  |  |  |  |  |  |  | 
29 | COc1ccc(S(=O)(=O)NC2CCN(c3cc(C)nc(Nc4cccc(C#N)c4)n3)CC2)cc1.O=C(O)C(F)(F)F [GSK1653539] | 0 | 0 | 6 | 0 | 22 | 0 | 0 | 0 | 4 | 0 |  |  |  |  |  |  |  | 
30 | O=c1cc(N2CCOCC2)nc2n(Cc3cccc(Cl)c3Cl)c(C3CC3)nn12 [GSK2358994] | 0 | 0 | 4 | 0 | 0 | 0 | 16 | 0 | 16 | 0 |  |  |  |  |  |  |  | 
31 | CSc1ccc(-c2cc3ncnc(SCC(=O)O)c3s2)cc1 | 0 | 2 | 0 | 0 | 0 | 33 | 55 | 52 | 33 | 22 |  |  |  |  |  |  |  | 
32 | N#Cc1c(N2CCOCC2)sc(-c2ccn[nH]2)c1-c1ccc(Cl)cc1 | 0 | 26 | 0 | 0 | 6 | 28 | 26 | 16 | 28 | 0 |  |  |  |  |  |  |  | 
33 | O=C1Cc2cc(Nc3nc(NCc4cccc(S(=O)(=O)C(F)(F)F)c4)ncc3C(F)(F)F)ccc2N1 | 8 | 0 | 47 | 0 | 8 | 21 | 0 | 7 | 0 | 0 |  |  |  |  |  |  |  | 
